Screens (PubChem)
Shown are actives, neighbours in structure and some others; about 7.9% of the full set was active somewhere.
SW480 rerep: inducers of DNA re-replication in SW480 colon cancer cells | SW480 DNA re-replication, Hoechst DNA content imaging, 48 h | Potency, µM (doses to about 46.1 µM), inactives show at the highest dose re-replication activation, hits mostly activators | 1.8% of 340,000 active | AID 624297; further: % of control where 0% means no effect; nearly all actives have a fitted effect of over 55% in size
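250 cells/well; 23 nL cpd via pin tool; 48 hr, 37 C, 5% CO2; Hoechst 40 min; imager read of total nuclear intensity, ex 405/em 500-530 nm.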
MCF10A rereplic: DNA re-replication induction in MCF 10a cells | 2.9% of 350,000 active | MCF 10A DNA re-replication, Hoechst nuclear intensity, 48 h | Potency, µM (doses to about 46.1 µM), inactives show at the top dose activity, positive = re-replication, hits mostly activators | AID 624296; further: % of control where 0% means no effect; nearly all actives have a fitted effect of over 50% in size
HT1080 IDH1KD tx: toxicity to HT-1080 IDH1 knockdown cells (counter line); HT-1080 IDH1 knockdown viability, ATP luminescence, 48 h; Potency, µM (doses to about 46.1 µM), without a hit: at the top dose activity, negative = toxicity, usual class: cytotoxic; 2% of 360,000 active;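 further: 0% = DMSO wells and -100% = cell-free medium wells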
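In this qHTS, HT-1080 cells depleted of IDH1 are exposed for 48 h at 37 °C to compound titrations. Toxicity is scored from CellTiter-Glo luminescence, with DMSO as full viability and medium alone as none.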
KB-3-1 tox: kills parental KB-3-1 adenocarcinoma cells. 1.4% of 400,000 active. Potency, µM (titrated, usually from 46.1 µM), actives largely listed as cytotoxic. AID 1347075. KB-3-1 viability, CellTiter-Glo ATP luminescence, 72 h; further: on the % scale 0 is the no-effect control and ±100 the full control effect; nearly all actives have a fitted effect of over 60% in size
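Cytotoxicity measured as CellTiter-Glo luminescence after 72 h at 37 C. Compound titrations were pinned onto drug-naive KB-3-1 parental adenocarcinoma cells grown in DMEM with 10% FBS, and normalized data fitted to concentration-response curves.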
HT1080-NT tox: kills 2HG-producing HT-1080-NT fibrosarcoma cells. HT-1080-NT fibrosarcoma viability, CellTiter-Glo ATP luminescence, 48 h. Potency, µM (titrated, usually from 46.1 µM), for the others: top-dose activity, negative = less viability, hits mostly cytotoxic. 1.6% of 360,000 active. AID 686970;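 further: NT is the 2HG producing partner of a matched IDH1 knockdown line; 0% = DMSO-treated cells and -100% = media-only wells without cells; nearly all actives have a fitted effect of over 55% in size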
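HT-1080-NT fibrosarcoma cells (2HG-overproducing), 750 cells/well in RPMI with 5% FBS, dosed after 2 h and incubated 48 h at 37C. CellTiter-Glo luminescence normalized to DMSO and no-cell wells; concentration-response curves fitted and classed.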
KB-V1 MDR tox: kills drug-selected multidrug resistant KB-V1 cells | KB-V1 MDR cells viability, CellTiter-Glo, 72 h | Potency, µM (series often up to 46.1 µM), usual class: cytotoxic | 3.4% of 400,000 active; further: on the % scale 0 is the no-effect control and ±100 the full control effect; nearly all actives have a fitted effect of over 60% in size
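Potencies derive from concentration-effect curves fitted to normalized luminescence (CellTiter-Glo) of KB-V1 cells treated for 72 h at 37 degrees C in phenol-red-free DMEM containing 10% FBS.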
* = called active by the depositor; i = inactive; ? = inconclusive; . = no result given; ! = a repeat was not active; [ ] = dose if it differs, or a comment. The call rests on the fitted dose curve; in most records, active means well fitted curve in the direction sought with a large enough effect; inconclusive means small, poorly fitted or top-dose-only effect, or another doubt; inactive means no such curve, though single readings can be large; an effect the other way counts as inactive or inconclusive. Potency means the concentration at half of the fitted maximal effect.

SMILES	SW480 rerep	MCF10A rereplic	HT1080 IDH1KD tx	KB-3-1 tox	HT1080-NT tox	KB-V1 MDR tox
CCCC(C(=O)NC1CCCC1)N(C(=O)c1snc(C(N)=O)c1N)c1ccc(OCC)cc1 (stereo not given)	1%	?	0%	i	1%	i
CCOC(=O)c1[nH]c2ccc(F)cc2c1NC(=O)CCN1CCOCC1	-229%	2%	11%	i	10%	i
Cc1ccccc1NC(=O)OCc1cccnc1Sc1ccc(Cl)cc1	-7%	0%	-17%	i	-1%	i
Cc1ccc(CC(=O)Nc2ccccc2-c2ccccc2)cc1C	3%	9.2µM*	15%	i	12%	21µM*
Cc1ccc(NC(=O)Cc2ccc(Cl)cc2)cc1S(=O)(=O)N1CCCCCC1	-30%	12%	?	?	?	i
COc1cccc(NC(=O)c2ccc(S(=O)(=O)NCc3cccnc3)cc2)c1	-18%	1%	-17%	i	-19%	18µM*
COc1cc(C(=O)N2CCN(C(=O)c3ccccc3)CC2)cc(OC)c1OC	2%	-6%	6%	i	8%	i
c1ccc2c(c1)NCCS2	-2%	-52%	-15%	i	-20%	i
O=C1CC(c2cccc(Cl)c2)CC(O)=C1C=NC1CCCC1 (stereo not given)	1%	?	8%	i	-2%	21µM*
CC(C)CN(CC(C)C)C(=O)c1cccc(S(=O)(=O)N2CCc3ccccc32)c1	15%	?	?	?	?	10µM*
CCOC(=O)[C@]12CCC=C1N(Cc1ccc(Cl)cc1Cl)C(=O)[C@H](CC(=O)N1CCN(C(=O)c3ccco3)CC1)C2	.	.	?	i	-13%	10µM*
N#CCSc1nnc(COc2cccc3ccccc23)n1-c1ccccc1	5%	?	?	16µM*	?	16µM*
Cc1ccc(NC(=O)C(OC(=O)c2ccc(C=O)cc2)c2ccccc2)cc1Cl (stereo not given)	?	-18%	23µM*	i	?	i
Cc1c(OCC(=O)NCc2ccncc2)ccc2c3c(c(=O)oc12)CCC3	-6%	1%	15%	?	19%	i
Cc1oc(-c2ccc(C(=O)NCc3ccccc3Cl)cc2)nc1CN1CCc2ccccc21	.	.	.	5.8µM*	.	?
O=C(c1cccc(S(=O)(=O)N2CCN(c3ccccc3)CC2)c1)N1CCCC(C(F)(F)F)C1 (stereo not given)	1%	17%	-11%	i	?	i
COc1cc(NC(=O)COC(=O)C2CC2)c(C)cc1[N+](=O)[O-]	-35%	3%	8%	i	5%	i
Cc1cc(OCC(O)CN2CCN(c3ccccn3)CC2)cc(C)c1Cl (stereo not given)	-6%	?	?	i	16µM*	i
CC1CCC2(CC1)NC(=S)N(c1ccccc1)N2 (stereo not given)	-3%	8%	18µM*	i	?	i
O=C(CSc1nc2ccccc2s1)Nc1cc(S(=O)(=O)N2CCOCC2)ccc1Cl	10%	8%	8%	i	2%	18µM*
CCOC(=O)C(C)(C)NS(=O)(=O)c1ccc(Cl)c([N+](=O)[O-])c1	-5%	?	12%	?	-11%	i
O=C(O)c1cccc(CN2C(=O)S/C(=C/c3cccc([N+](=O)[O-])c3)C2=O)c1	?	?	16µM*	i	?	i
COC(=O)CCS(=O)(=O)c1nc(-c2ccccc2)cc(C(F)(F)F)n1	?	3.7µM*	3.5µM*	i	7.1µM*	?
COC1=C(Nc2ccc(OC)cc2)C(=O)c2ccccc2C1=O	23µM*	?	-15%	i	-6%	?
O=S(=O)(NCCNS(=O)(=O)c1ccc(F)cc1)c1ccc(F)cc1	-10%	0%	-5%	i	5%	i
SMILES	SW480 rerep	MCF10A rereplic	HT1080 IDH1KD tx	KB-3-1 tox	HT1080-NT tox	KB-V1 MDR tox
Cc1cc(NCCCn2ccnc2)n2nc(C)c(-c3ccccc3)c2n1	0%	0%	?	i	?	?
C[C@H]1CN([C@@H](C)CO)C(=O)Cc2cc(NC(=O)Nc3ccccc3)ccc2O[C@H]1CN(C)Cc1ccccc1	-5%	?	?	?	-24%	i
O=C(Nc1nc2c(F)cccc2s1)C1CC1	-12%	2%	-1%	i	13%	i
CCCNC(=O)c1ccccc1NC(=O)c1ccc2c(c1)NC(=O)C(C)S2 (stereo not given)	?	?	9.2µM*	?	-30%	?
COc1ccc(C2=CSC3=NCCN23)cc1Br	?	?	-2%	i	-2%	i
Cc1ccc(NC(=O)c2cc3cccc([N+](=O)[O-])c3[nH]2)cc1	0%	3%	-5%	i	-6%	i
COc1ccc(S(=O)(=O)Nc2ccc(F)c(F)c2)cc1Cl	-1%	-3%	?	i	?	i
Cc1nc2cc(-c3cccc(F)c3)nn2c(C)c1CCC(=O)NC1CCCCC1	.	.	.	i	.	i
Cc1ccc(/C=C/C(=O)O)cc1S(=O)(=O)NCC1CCCO1 (stereo not given)	0%	3%	3%	i	7%	i
Cn1c(N)c(C(=O)COC(=O)c2cc(-c3ccccc3)nc3ccccc23)c(=O)n(Cc2ccccc2)c1=O	-31%[9.22 µM]	5%	-4%	i	-5%	?
Cc1ccc2c(c1)ncc[n+]2CC(=O)c1ccc(F)cc1	.	.	.	i	.	i
COc1cccc(-c2nn(C)c3sc(C(=O)NCCCN(C)Cc4ccccc4)cc23)c1	16µM*	?	18µM*	?	18µM*	i
O=C(c1ccc(Cl)cc1)c1c[nH]c(C(=O)NNc2ccccc2)c1	?	-9%	5.2µM*	i	?	i
O=C(Nc1ccc(Cl)cc1)Nc1nnc(-c2ccncc2)s1	-3%	?	11%	?	8%	2.6µM*!
Cc1ccccc1N(C(=O)c1snc(C(N)=O)c1N)C(C(=O)NC1CCCCC1)c1ccc(O)cc1 (stereo not given)	16µM*	?	9.2µM*	?	?	i
COc1cc(C(=O)N2CCN(Cc3ccccc3C(F)(F)F)CC2)cc(OC)c1OC	11%	?	13%	i	9%	15µM*
